DT40 TDP1 CPT = qHTS for Inhibitors of human tyrosyl-DNA phosphodiesterase 1 (TDP1): qHTS in cells in presence of CPT. 420,000 tested, 12% active. Potency, µM (series often up to 46.2 µM), most hits filed as inhibitors. chicken DT40 Tdp1-/-;hTDP1 cells + 20 nM CPT, ATP luminescence, 48 h; note: nearly all actives have a fitted effect of over 55% in size
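Chicken DT40 Tdp1-/- cells complemented with human TDP1, 400 cells/well, exposed to compounds plus 20 nM camptothecin for at least 48 h at 37 C; viability read as ATP content by CellTiter-Glo luminescence.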
TDP1 inh = qHTS Assay for Inhibitors of Tyrosyl-DNA Phosphodiesterase (TDP1) | Tyrosyl-DNA phosphodiesterase 1 (Homo sapiens), Q9NUW8 | recombinant TDP1, AlphaScreen DNA substrate cleavage | Potency, µM (highest dose often 130 µM), most hits filed as inhibitors | 350,000 tested, 0.28% active; note: nearly all actives have a fitted effect of over 40% in size
Target sequence (Q9NUW8 whole entry, looked up): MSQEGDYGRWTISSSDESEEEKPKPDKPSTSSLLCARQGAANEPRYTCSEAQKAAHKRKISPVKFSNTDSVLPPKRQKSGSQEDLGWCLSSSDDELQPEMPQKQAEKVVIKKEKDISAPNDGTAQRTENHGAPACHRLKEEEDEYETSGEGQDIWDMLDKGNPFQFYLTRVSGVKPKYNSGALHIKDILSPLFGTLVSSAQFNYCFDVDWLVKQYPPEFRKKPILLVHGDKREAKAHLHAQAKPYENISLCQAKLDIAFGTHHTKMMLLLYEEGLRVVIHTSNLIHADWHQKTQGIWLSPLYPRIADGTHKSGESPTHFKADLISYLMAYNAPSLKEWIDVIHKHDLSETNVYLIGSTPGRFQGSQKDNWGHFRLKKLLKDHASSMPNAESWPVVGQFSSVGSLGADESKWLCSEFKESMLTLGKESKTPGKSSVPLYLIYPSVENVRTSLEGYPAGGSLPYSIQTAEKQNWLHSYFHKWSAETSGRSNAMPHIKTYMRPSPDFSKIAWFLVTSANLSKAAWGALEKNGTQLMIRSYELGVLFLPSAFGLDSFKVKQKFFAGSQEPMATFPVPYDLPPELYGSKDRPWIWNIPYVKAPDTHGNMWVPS
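Recombinant human Tdp1 (E. coli-expressed, 1 nM final) preincubated with compounds 15 min at room temperature, then 5'-biotin/3'-phosphotyrosine-FITC DNA substrate (15 nM final) added for 5 min. AlphaScreen beads (10 ug/ml final) added 10 min; cleavage lowers signal.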
TDP1 cell noCPT = qHTS for Inhibitors of human tyrosyl-DNA phosphodiesterase 1 (TDP1): qHTS in cells in absence of CPT. DT40 Tdp1-/- hTDP1 cells, no CPT, ATP luminescence, 48 h. Potency, µM (series often up to 46.2 µM), most hits filed as inhibitors. 420,000 tested, 15% active. AID 686978, 2013; note: nearly all actives have a fitted effect of over 55% in size
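Cells were dispensed at 400 per well, compounds added by pin tool, plates incubated ≥48 hr at 37 °C, then CellTiter-Glo added for 30 min at room temperature before luminescence reading. Line: DT40 Tdp1-/- complemented with hTDP1; camptothecin omitted.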
IL1B secr inh = qHTS for Inhibitors of Inflammasome Signaling: IL-1-beta AlphaLISA Primary Screen; activity change, % at 57.5 µM; THP-1 LPS/ATP IL-1B secretion, AlphaLISA, 16 h; active compounds read low; AID 743279, 2014; 360,000 tested, 4.7% active; in the data active = activity change below about -50%; inconclusive = mostly about -30% to -49%
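Secreted IL-1B measured by AlphaLISA bead assay after 16 h compound exposure of THP-1 cells; compounds (final up to 57.5 uM) added 1 h before LPS (250 ng/mL) and ATP (1.25 mM) stimulation; lower signal means less secretion.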
TGFb SMAD3 inh = qHTS for Inhibitors of TGF-b | Potency, µM (series often up to 46.1 µM), usual class: inhibitors | HepG2 CAGA-GFP TGF-b/SMAD3 reporter, GFP fluorescence, 18 h; TGF-beta stimulated, 500 pg/mL final | 410,000 tested, 1.2% active; note: nearly all actives have a fitted effect of over 65% in size
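Using HEPG2 CAGA-GFP reporter cells at 1000 cells/well, we pinned test compounds, stimulated with recombinant TGF-beta (500 pg/mL final) and measured total well GFP after 18 h.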
HepG2 viability = qHTS for Inhibitors of TGF-b: Cytotox Counterscreen; AID 588856, 2011; Potency, µM (series often up to 46.1 µM), most hits filed as cytotoxic; HepG2 CAGA-GFP viability, ATP luminescence, 18 h; 410,000 tested, 0.76% active
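HepG2 CAGA-GFP cells (1000/well, DMEM with 1% FBS) received compound, then TGF-beta at 500 pg/mL final, and were incubated 18 hours at 37 degrees C. Viability was read by CellTiter-Glo luminescence. Media-only wells were set as complete cell-killing and DMSO as no toxicity.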
Large screens that a line does not name were inactive. Most compounds without a hit are left out; they make up all but 19% or so of the library. Unless noted, calls come from the whole dose curve; as a rule, active = well fitted curve in the direction sought with a large enough effect; inconclusive = small, poorly fitted or top-dose-only effect, or another doubt; inactive = no such curve, though single readings can be large; an effect the other way counts as inactive or inconclusive.

N/C(=N\OC(=O)c1cc([N+](=O)[O-])ccc1Cl)c1cccnc1	DT40 TDP1 CPT inconclusive, TDP1 cell noCPT inconclusive, IL1B secr inh -101 (no result: TDP1 inh)
CCOC(=O)C1CCN(S(=O)(=O)c2ccc(CNC(=O)c3ccccc3)s2)CC1	none (no result: TDP1 inh)
O=C(C1=NOC2(C1)C(=O)Nc1ccccc12)N1CCOCC1 (stereo not drawn)	none (no result: TDP1 inh, TGFb SMAD3 inh, HepG2 viability)
CCCOc1cccc(C2c3c(oc4ccccc4c3=O)C(=O)N2c2nncs2)c1 (stereo not drawn)	DT40 TDP1 CPT 14.6µM, TDP1 cell noCPT inconclusive, TGFb SMAD3 inh inconclusive (no result: IL1B secr inh)
Cc1ccc(NC(=O)N2CC3CCCN3c3ccccc32)c(C)c1 (stereo not drawn)	DT40 TDP1 CPT 23µM, TDP1 cell noCPT 18µM, TGFb SMAD3 inh inconclusive (no result: IL1B secr inh)
COc1ccccc1-c1nn2c(-c3cc(C)[nH]n3)nnc2s1	DT40 TDP1 CPT 8.9µM, TDP1 cell noCPT 7.9µM (no result: IL1B secr inh)
COc1ccc(N(C(=O)CNC(=O)c2ccco2)C(C(=O)NC2CCCC2)c2ccco2)cc1 (stereo not drawn)	none
COc1cccc(CNC(=O)c2cc3c(=O)n(Cc4cccnc4)ccc3nc2C)c1	DT40 TDP1 CPT inconclusive, TDP1 cell noCPT inconclusive, TGFb SMAD3 inh inconclusive (no result: IL1B secr inh)
CCCn1c(-c2ccc(F)cc2)nc2c(NCC3CCN(C)CC3)nc(C)nc21	none (no result: DT40 TDP1 CPT, TDP1 cell noCPT, IL1B secr inh, TGFb SMAD3 inh, HepG2 viability)
Oc1c(CN2CCCC(C(F)(F)F)C2)cc(Cl)c2ccccc12 (stereo not drawn)	DT40 TDP1 CPT 18µM, TDP1 cell noCPT inconclusive, TGFb SMAD3 inh inconclusive (no result: TDP1 inh)
COc1ccc(C(CC(=O)N2CCCC(C)C2)c2c(OC)cc(OC)c3c(-c4ccccc4)cc(=O)oc23)cc1 (stereo not drawn)	DT40 TDP1 CPT inconclusive, TDP1 cell noCPT 15µM, TGFb SMAD3 inh inconclusive (no result: TDP1 inh)
CN1CCN(C(=O)c2cc3sc4ccccc4c3s2)CC1	TDP1 cell noCPT inconclusive (no result: TDP1 inh)
O=S1(=O)CC(N2CCN(Cc3ccccc3F)CC2)CN1Cc1cn(Cc2ccc(C(F)(F)F)cc2)nn1 (stereo not drawn)	DT40 TDP1 CPT 13µM, TDP1 cell noCPT 9.2µM (no result: TDP1 inh, TGFb SMAD3 inh, HepG2 viability)
CCC[C@H]1CN(c2ccccc2)C(=O)[C@@H]1CC(=O)Nc1ccc(Br)cc1	none (no result: TDP1 inh)
Cc1ccc(N2CC(C(=O)Nc3nnc(SCC(N)=O)s3)CC2=O)cc1C (stereo not drawn)	none
Cc1nc(-c2ccc(Cl)cc2)sc1CCNC(=O)C(=O)Nc1ccccc1C#N	none (no result: IL1B secr inh)
COc1cccc(CN(C)C(=O)[C@@H](NC(=O)c2ccc(C)cc2)C(C)C)c1	DT40 TDP1 CPT 20.6µM, TDP1 cell noCPT 20.6µM (no result: TDP1 inh)
CCc1ccc(NC(=O)C(NS(=O)(=O)c2cccc3nsnc23)c2ccccc2)cc1 (stereo not drawn)	DT40 TDP1 CPT inconclusive, TDP1 cell noCPT 26µM, TGFb SMAD3 inh inconclusive
O=S(=O)(NC1CCN(Cc2ccccc2)CC1)c1cccc2cccnc12	DT40 TDP1 CPT inconclusive, TDP1 cell noCPT 18µM
O=C(Nc1ccc(F)cc1)Nc1nnc(SCC(=O)N2CCCCC2)s1	DT40 TDP1 CPT inconclusive, TDP1 cell noCPT 3.26µM (no result: IL1B secr inh)
O=C(CN1C(=O)NC2(CCCc3ccccc32)C1=O)Nc1cccc(S(=O)(=O)N2CCCCC2)c1 (stereo not drawn)	DT40 TDP1 CPT inconclusive, TDP1 cell noCPT 16.4µM, TGFb SMAD3 inh inconclusive
O=C1/C(=C\c2ccncc2)CCc2ccccc21	DT40 TDP1 CPT 13µM, TDP1 cell noCPT 15µM, IL1B secr inh -98, TGFb SMAD3 inh inconclusive
O=C(NCc1ccco1)c1ccc(OC2CCN(Cc3ccccn3)CC2)cc1	IL1B secr inh inconclusive (no result: TDP1 inh)
CCOc1cccc(CN2CCCC(N3CCc4ccccc4C3)C2)c1O (stereo not drawn)	TDP1 cell noCPT inconclusive (no result: TDP1 inh)
Cc1cccnc1NC1CCCCC1	none
CCO	none (no result: DT40 TDP1 CPT, TDP1 cell noCPT, IL1B secr inh, TGFb SMAD3 inh, HepG2 viability)
COc1ccc(-c2noc(C)c2-c2ccc3ccccc3n2)c(O)c1	DT40 TDP1 CPT inconclusive, TDP1 cell noCPT inconclusive, TGFb SMAD3 inh inconclusive
